From PubChem BioAssay (Tox21)
Where “and” joins values, the source holds several entries; their conditions need not be identical. Identical values can stand only once. Records with an inconclusive call do not appear. A call without a number means that no potency is given here. The source holds several records for some structures; these can differ, active in one and inactive in another. Calls of active or inactive are those of the source. Calls come from the whole dose curve.

assay: Nuclear factor erythroid 2-related factor 2/antioxidant responsive element (Nrf2/ARE) small molecule agonists: luciferase reporter gene qHTS assay in human keratinocytes (AID 1919969); conditions: KeratinoSens HaCaT ARE-luciferase, luminescence, 24 h; series mostly up to 92.4 µM; note: nearly all actives have a fitted effect of over 35% in size
Excerpt: National Center for Advancing Translational Sciences [NCATS]
Division of Preclinical Innovation [DPI]
U.S. Environmental Protection Agency [EPA]
National Institutes of Environmental Health Sciences [NIEHS]
National Toxicology Program [NTP]
U.S. Food and Drug Administration [FDA]
Oxidative stress has been implicated in the pathogenesis of a variety of diseases ranging from cancer to neurodegeneration. The antioxidant response element (ARE) signaling pathway plays an important role in the amelioration of oxidative stress. The KeratinoSens (Givaudan, Switzerland) is an in vitro test method which quantifies luciferase induction as a measure of activation of Keap1-Nrf2-antioxidationt/electrophile response element (ARE) dependant pathway in HaCaT human keratinocytes stably transfected with a selectable plasmid. The KeratinoSens assay is a cell-based assay with a reporter cell line to detect potential skin sensitizers by their ability to induce the Nrf2/ARE-response. The activation of the report gene under culture conditions can be detected by ONE-Glo Luciferase Assay System (Promega, Madison, WI). This cell line has been used to screen the Tox21 10K compound library to identify agonists that induce oxidative stress. The cytotoxicity of the Tox21 compound library against the KS-ARE cell line was tested in parallel by measuring the cell viability using CellTiter- Fluor assay system (Promega, Madison, WI) in the same wells.
HaCaT derived cell line KeratinoSens were dispensed at 1,500 cells/5uL/well in 1536-well white wall/solid bottom plates using a Multidrop Combi (ThermoFisher Scientific, Waltham, MA) dispenser. After the assay plates were incubated at 37 C/5% CO2 for 5 h, 23 nL of compounds dissolved in DMSO, positive controls or DMSO only was transferred to the assay plate by a pintool workstation (Kalypsys, San Diego, CA). The plates were incubated at 37 C/5% CO2 for 23 h, followed by addition of 1uL/well of CellTiter-Fluor reagent into the assay plates using a Flying Reagent Dispenser (Aurora Discovery, San Diego, CA) for cell viability readout that measures cytotoxicity. After 1 h incubation at 37 C/5% CO2 the fluorescence intensity was measured using a ViewLux (PerkinElmer, Shelton, CT) plate reader. Then 4uL/well of One-Glo were added using a Flying Reagent Dispenser. After the plates were incubated at room temperature for 30 min, the luminescence intensity in the assay plates was measured using ViewLux plate reader.
Potency is the fitted concentration of half-maximal effect.

Row | Structure (SMILES) | Potency
1 | CC(=O)c1ccccn1 | inactive
2 | c1ccc2cc3ccccc3cc2c1 | inactive
3 | O=C(Nc1ccccc1SSc1ccccc1NC(=O)c1ccccc1)c1ccccc1 | 4.88 µM (active) and 6.11 µM (active)
4 | C=CCOC(=O)c1ccccc1C(=O)OCC=C | inactive
5 | CC(O)(P(=O)(O)O)P(=O)(O)O | inactive
6 | O=c1[nH]c(=O)n([C@H]2C[C@H](O)[C@@H](CO)O2)cc1Br | inactive
7 | CC(=O)CC(=O)N(C)C | inactive
8 | Cc1ccc(Cl)cc1 | inactive
9 | CCCCC(C=O)CC (stereo not given) | inactive
10 | CCCCCCCCCC(=O)OC | inactive
11 | CCCCCCC(C)(C)S | inactive
12 | O=[N+]([O-])C(CO)(CO)CO | inactive
13 | Cc1c(N(C)C)c(=O)n(-c2ccccc2)n1C | 69.8 µM (active) and inactive
14 | NCCOCCO | inactive
15 | COCC(=O)O | inactive
16 | C=CCOC(=O)CC(C)C | inactive
17 | C#C[C@]1(O)CC[C@H]2[C@@H]3CCC4=Cc5oncc5C[C@]4(C)[C@H]3CC[C@@]21C | inactive
18 | Cc1cc(=O)[nH]c(=S)[nH]1 | inactive
19 | CCCCC/C=C\C/C=C\CCCCCCCC(=O)OC | 27 µM (active) and 68.6 µM (active)
20 | COC(=O)CC(=O)OC | inactive

Row | Structure (SMILES) | Potency
21 | CCCCOCCOCCOC(C)=O | inactive
22 | CCOC(N)=O | inactive
23 | O=C(O)/C=C\C(=O)O | inactive
24 | CN/C(=C\[N+](=O)[O-])NCCSCc1csc(CN(C)C)n1 | inactive
25 | O=C(O)Cn1c(=O)n(Cc2ccc(Br)cc2F)c(=O)c2ccc(Cl)cc21 | inactive
26 | Cc1ccc2c(c1)C(=O)OC2=O | inactive
27 | CC(C)(C)[C@@H](O)[C@@H](Cc1ccc(Cl)cc1)n1cncn1 | inactive
28 | NS(=O)(=O)c1cc2c(cc1Cl)NC=NS2(=O)=O | inactive
29 | CC(O)C(=O)O (stereo not given) | inactive
30 | Oc1cccc(O)c1 | inactive
31 | Cc1ccc(C(C)C)c(O)c1 | inactive
32 | CCCC(C)=O | inactive
33 | CCCCC1C(=O)N(c2ccccc2)N(c2ccccc2)C1=O | inactive
34 | CCCCCCCC=O | inactive
35 | CCCCCCCCCCCCCCCC(=O)O | inactive
36 | Cc1ncc(CO)c(CO)c1O | inactive
37 | CCCCCC1C(=O)CCC1CC(=O)OC (stereo not given) | inactive
38 | O=C(O)c1cccc([N+](=O)[O-])c1 | inactive
39 | COC(=O)c1ccc(O)cc1 | inactive
40 | C[C@]12C=CC(=O)C=C1CC[C@@H]1[C@@H]2[C@@H](O)C[C@@]2(C)[C@H]1CC[C@]2(O)C(=O)CO | inactive
